Bioassay records from PubChem.
Sampled rows, rich in hits. Any-hit rate of the full collection: about 2.1%.
TPT1 inh: Candida albicans TPT1 enzyme inhibitors, primary screen, biochemical, fluorescence polarization. 0.81% of 300,000 active. recombinant caTPT1, FP RNA substrate dephosphorylation. tRNA 2'-phosphotransferase TPT1 (Candida albicans SC5314). inhibition, % at 5 µM;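 active = inhibition above the mean of all tested compounds plus 3 SD, set per screening campaign, cut at about 24% in these data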;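 also: plate controls were DMSO alone for no effect and ferristatin control at 100 nM for full effect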
Rpn11 inh: Rpn11 (PSMD14) deubiquitinase inhibitors, primary screen, biochemical, fluorescence polarization, uHTS | human 26S proteasome, Ub4-pepOG fluorescence polarization; 20S core pre-blocked with epoxomicin | 0.59% of 360,000 active | 26S proteasome non-ATPase regulatory subunit 14 (Homo sapiens), O00487 | AID 588493, 2011 | inhibition, % at 20 µM;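 active = inhibition at 20 µM, scaled to each plate's controls, above about 33%, limit read from the data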
HNF4A DNA FP: change in binding of human HNF4A to DNA, primary screen, biochemical, fluorescence polarization, FITC-DNA; 1 h; activity change, % at 10 µM; Hepatocyte nuclear factor 4-alpha (Homo sapiens), P41235; AID 1224865, 2016; 0.3% of 360,000 active; in the data active = activity change above about 30%, passing the limit was not always enough
Target sequence (P41235 whole entry, looked up): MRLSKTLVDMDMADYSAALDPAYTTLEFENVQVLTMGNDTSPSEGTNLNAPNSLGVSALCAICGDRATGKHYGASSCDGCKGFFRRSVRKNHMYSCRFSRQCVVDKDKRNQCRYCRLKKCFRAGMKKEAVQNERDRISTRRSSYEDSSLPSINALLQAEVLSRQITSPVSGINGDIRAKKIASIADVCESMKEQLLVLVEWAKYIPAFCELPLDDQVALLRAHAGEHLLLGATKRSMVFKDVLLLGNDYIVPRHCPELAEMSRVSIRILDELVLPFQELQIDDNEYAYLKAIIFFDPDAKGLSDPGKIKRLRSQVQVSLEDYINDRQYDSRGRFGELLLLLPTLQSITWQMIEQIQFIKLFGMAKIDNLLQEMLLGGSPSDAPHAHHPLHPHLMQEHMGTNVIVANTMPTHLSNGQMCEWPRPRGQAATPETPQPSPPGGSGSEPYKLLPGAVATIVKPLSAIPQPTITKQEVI
Myeloid diff MLP: induction of myeloid progenitor differentiation, primary screen, cell-based, flow cytometry, MLPCN library; calls only at 10 µM; 1% of 360,000 active; ER-HoxA9 myeloid progenitors, lysozyme-GFP differentiation; AID 624256, 2012;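 active = normalized GFP-positive differentiation at or above the plate's own cutoff, the solvent-only control mean plus 3 SD; inconclusive = no clear call, values can overlap the other calls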;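 also: cells exposed to compound for four days before flow analysis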
Rpn11 confirm: Rpn11 (PSMD14) deubiquitinase inhibitors, confirmation, biochemical, fluorescence polarization, single concentration. shares compounds with Rpn11 inh. purified human 26S proteasome, Ub4-pepOG fluorescence polarization; proteasome pretreated with epoxomicin. inhibition, % at 20 µM. 29% of 1,900 active. AID 602318, 2012
MMP-2 inh: MMP-2 enzyme inhibition, confirmation, counter-screen for RPN11 inhibitor project, biochemical, fluorescence, single concentration; 4% of 1,900 active; shares compounds with Rpn11 inh; recombinant MMP-2, FRET peptide cleavage fluorescence; inhibition, % at 20 µM;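 also: human MMP-2 activated beforehand with APMA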
Thrombin FP: bovine thrombin protease inhibition, confirmation, counter-screen for Rpn11 inhibitor project, biochemical, fluorescence polarization, single concentration; shares compounds with Rpn11 inh; bovine thrombin cleavage of Ub4-pepOG; inhibition, % at 20 µM; 13% of 1,900 active; AID 602333, 2012;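 active = mean inhibition at least 40% at 20 µM, or signal 3 deviations below plate average, so some actives read negative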;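 also: plate controls were thrombin with DMSO for no effect and buffer wells lacking thrombin for full effect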
* hit, by the source's call; i = inactive; ? = inconclusive; / = not tested or not shown; + = active, no number. Rule as the data show it, unless noted: active = inhibition above about 40%; inactive = the rest.

SMILES	TPT1 inh	Rpn11 inh	HNF4A DNA FP	Myeloid diff MLP	Rpn11 confirm	MMP-2 inh	Thrombin FP
C#CCOCCOCCOCCNc1nc(N2CCN(C(=O)CCCCCCCCCCNC(=O)Cn3cc(CCCCCN)nn3)CC2)nc(N2CCN(C(=O)CCCCCCCCCCNC(=O)[C@@H](CCSC)n3cc(CCO)nn3)CC2)n1	0.9	41.5*	15.6	i	26.4	4.5	3.3
CCCN1CCN(C(=O)C2CCN(S(=O)(=O)c3ccc4c(c3)NC(=O)C(C)S4)CC2)CC1 (stereo not given)	9.1	40.4*	24.4	i	27.6	-1.3	14.8
N#CC1=C(N)Oc2cc(N)ccc2C1c1cc(Br)cs1 (stereo not given)	/	72.9*	17.1	+	1.2	17.8	27.2
CSc1nc2nccc(-c3ccc(-c4ccccc4)cc3)n2n1	0.5	60.0*	0.9	i	1.2	32.5	-6.2
c1ccc(Cn2c(SCc3nc4ccccc4s3)nnc2-c2ccco2)cc1	17.4	74.5*	-20.0	i	7.4	29.1	3.5
Cc1nc2oc3ccccc3c(=O)c2cc1C(=O)O	1.3	1.0	0.8	i	/	/	/
COc1ccc(Cn2c(-c3ccco3)nc3c(c(=O)c4ccccc4n3C)c2=O)cc1	-2.5	+	-2.5	i	31.3	20.0	41.5*
O=C(COc1ccc(/C=N/NC(=O)c2cc3ccccc3o2)cc1Br)Nc1ccccc1	-1.4	117.7*	22.7	i	40.7*	-104.6	-14.9
O=C(O)CN1C(=O)/C(=C\c2ccc(OC(=O)c3ccco3)cc2)SC1=S	21.1	121.7*	72.9*	i	96.0*	-0.2	68.1*
CCN(CC)S(=O)(=O)c1cc(NC(=O)CSCc2c(C)noc2C)ccc1C	/	-6.1	1.5	i	/	/	/
O=C(Nc1ccc(C2=NCCN2)cc1)c1ccc(C(=O)Nc2ccc(C3=NCCN3)cc2)c(Cl)c1	2.1	89.7*	60.5	i	69.5*	47.1*	9.7
COc1ccc(N2CCN(C(=O)CSc3ncccc3-c3nc4ccccc4[nH]3)CC2)cc1	12.9	35.8*	26.0	i	8.2	21.5	12.2
C=CC[n+]1c(-c2ccc(OCC)cc2)csc1NNC(=O)Nc1ccccc1	11.8	41.7*	-0.7	/	-21.8	11.5	-28.1
O=C(CCN1C(=O)/C(=C/C=C/c2ccccc2)SC1=S)Nc1ccccn1	19.9	37.7*	18.3	/	-2.2	-9.8	-34.1
CCOC(=O)C1=C(C)N=c2s/c(=C\c3ccc(OCC(=O)O)cc3)c(=O)n2C1c1ccccc1 (stereo not given)	6.0	6.7	0.3	i	/	/	/
Cc1cccc(C)c1NC(=O)CN1CCN(C(=O)CNC(=O)Cc2cccc3ccccc23)CC1	/	4.3	0.5	i	/	/	/
COc1cc(N(C)C)ccc1C=c1c2ccccc2n2c1cc(-c1ccccc1)[n+]2C	/	114.8*	176.5	/	97.9*	-84.2	82.4*
CN1C/C(=C/c2ccncc2)C(=O)/C(=C/c2ccncc2)C1	-1.9	1.1	-0.3	i	/	/	/
Nc1nc(-c2ccccc2)cs1	-0.8	-1.7	-2.6	i	/	/	/
O=C(CN1CCN(c2ccccn2)CC1)Nc1ccccc1	5.3	-3.7	-5.2	i	/	/	/
O=C(N=NC(=O)c1ccco1)c1ccc2c(O)n(N3C(=O)c4ccccc4C3=O)c(O)c2c1	-1.3	47.7*	7.4	i	-13.1	0.5	-5.5
CC(=O)n1cc([C@H]2C=C(C(=O)Nc3ccccc3)O[C@@H](OCc3ccc(CO)cc3)C2)c2ccccc21	-2.1	42.1*	3.4	?	43.6*	-12.8	12.2
O=C(NCC1CCCO1)C(c1cccs1)N(Cc1cccs1)C(=O)c1ccc(-c2ccccc2)[nH]1 (stereo not given)	4.4	52.2*	-1.8	i	13.9	6.2	13.1
Nc1nccc(/C=C/c2c(F)cccc2Cl)n1	-2.4	9.4	4.2	i	/	/	/
Cc1ccccc1NC(=O)Nc1nc(C2CCC(=O)N2)cs1 (stereo not given)	/	-2.8	-2.9	i	/	/	/
SMILES	TPT1 inh	Rpn11 inh	HNF4A DNA FP	Myeloid diff MLP	Rpn11 confirm	MMP-2 inh	Thrombin FP
Clc1ccc(OCCSCc2nc3ccccc3[nH]2)cc1	16.1	43.8*	27.2	/	26.2	-8.9	15.2
CCCCc1nc2ccccc2c(NC(=O)CNC(C)(C)C)c1CCC	-2.6	-9.2	2.3	i	/	/	/
CCOC(CNC(=O)Cc1c(C)nc2c(-c3ccccc3)c(C)nn2c1C)OCC	0.3	-0.7	3.2	i	/	/	/
COC(=O)c1c(C)[nH]c(C(=O)CN2CCOCC2)c1C	-3.9	-2.5	-2.7	i	/	/	/
CCCCCCCCCn1c2c(c(=N)c3c1CCC3)CCC2	-4.5	-4.4	-0.2	/	/	/	/
CCCCc1ccc(-c2csc(/C(C#N)=C/c3ccc(C)o3)n2)cc1	11.0	67.1*	42.4*	i	-10.0	-27.1	-21.1
O=C(COc1ccc2c3c(c(=O)oc2c1)CCC3)Nc1ccc(CCO)cc1	1.1	45.4*	-0.1	i	17.8	-37.7	11.3
COc1cc(C=C2CCCC(=Cc3ccc(OCC4CO4)c(OC)c3)C2=O)ccc1OCC1CO1 (stereo not given)	/	50.7*	5.6	?	5.1	-12.1	-14.7
CCc1ccccc1NS(=O)(=O)Cc1ccccc1	1.2	1.0	3.6	i	/	/	/
O=C(Nc1nc(-c2ccc(F)c(F)c2)cs1)Nc1ccc(F)cc1F	0.9	56.5*	10.1	i	78.8*	-36.9	-13.1
COc1ccc(OC)c(/C=N/NC(=O)CSc2cc(C)nc3c(OC)cccc23)c1	-4.4	56.0*	4.2	i	17.2	-8.1	-8.9
COc1cccc(NC(=S)N/N=C2\CC(C)(C)Oc3ccc(O)cc32)c1	-1.1	1.9	-1.6	i	/	/	/
CC(C)c1ccc(NC(=O)COc2nnc(-c3cccs3)c(-c3cccs3)n2)cc1	-0.4	32.4*	1.9	i	14.8	18.4	-1.4
COc1ccc(-c2nnc(SC)nc2-c2ccc(OC)c([N+](=O)[O-])c2)cc1[N+](=O)[O-]	-1.9	102.7*	12.3	i	20.9	70.0*	3.4
Cc1cccc(C)c1-n1nnnc1C(c1ccnc2ccccc12)N1CCN(CCN(C)C)CC1 (stereo not given)	/	/	-1.6	i	/	/	/
Cc1ccc2c(c1)sc(C)[n+]2CCCS(=O)(=O)[O-]	-1.4	-1.0	2.2	i	/	/	/
COc1ccc(-c2csc(/C(C#N)=C\c3cccc([N+](=O)[O-])c3)n2)cc1	-1.5	/	/	/	/	/	/
